Pf growth 48h: P. falciparum growth inhibition at 48 hours (one generation); P. falciparum luciferase growth in erythrocytes, 48 h; Potency, µM (series often up to 28.7 µM), for inactives: at the top dose activity change, negative = inhibition, most hits filed as inhibitors; hit rate 5.9% among 310,000; further: potency means the concentration at half of the fitted maximal effect; on the % scale 0 is the no-effect control and ±100 the full control effect
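Compounds are pin-transferred into medium, infected erythrocytes (2% hematocrit, 0.1% parasitemia final) are added, and plates sit one parasite generation at 37 C in 5% CO2. Detection reagent is then added and luminescence measured.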
Cycloheximide cs: counter-screen hit for Shiga toxin inhibitors, cycloheximide; cell reporter, cycloheximide protein synthesis inhibition counterscreen; max response, %; hit rate 12% among 300,000; in the data active means max response mostly above about 13%, no sharp cut-off; inactive means mostly below about 14%; further: read at 38.3 µM for the half of the compounds with a filed dose; 0% is about no effect
Shiga toxin inh: inhibitors of Shiga toxin in Vero cells. inhibition, % at 38.7 µM. Vero cells, Shiga toxin protein synthesis inhibition reporter. AID 2315. hit rate 9.2% among 290,000; in the data active means inhibition mostly above about 28%, no sharp cut-off; inactive means mostly below about 43%; further: 0% is about no effect
Marburg entry inh: Marburg virus entry inhibition; hit rate 1.8% among 300,000; AID 540276; Marburg virus pseudotyped entry inhibition, cell reporter; Potency, µM (top dose mostly 37.8 µM), without a hit: at the top dose activity change, negative = inhibition, most hits filed as inhibitors; calls by dose curve; tested in HEK293 cells; further: potency means the concentration at half of the fitted maximal effect; on the % scale 0 is the no-effect control and ±100 the full control effect
Pf growth 96h: P. falciparum growth inhibition at 96 hours | P. falciparum luciferase reporter growth, 96 h | Potency, µM (series often up to 28.7 µM), for inactives: top-dose activity change, negative = inhibition, actives largely listed as inhibitors | hit rate 6.9% among 320,000; further: potency means the concentration at half of the fitted maximal effect; on the % scale 0 is the no-effect control and ±100 the full control effect
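Compounds incubated with erythrocytes infected by luciferase-expressing P. falciparum (2% hematocrit, 0.05% parasitemia final) for 96 hours, 37 C in 5% CO2. Growth inhibition scored as decreased luciferase luminescence.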
Lassa entry inh: blocks Lassa virus binding to or entry into cells. Lassa virus pseudotype entry inhibition, cell reporter. Potency, µM (titrated, usually from 37.9 µM), without a hit: at the top dose activity change, negative = inhibition, usual class: inhibitors. hit rate 1.2% among 300,000. AID 540256; calls by dose curve; tested in HEK293 cells; further: potency means the concentration at half of the fitted maximal effect; on the % scale 0 is the no-effect control and ±100 the full control effect; nearly all actives have a fitted effect of over 50% in size
Numbers without * were called inactive; u = inconclusive; x = no result shown; [ ] = dose if it differs, or a comment. Compounds with a hit are over-represented: about 19% of the library has one in this group of screens. Unless noted, the call rests on the fitted dose curve; in most records, active means well fitted inhibition curve with a large enough effect; inconclusive means small, poorly fitted or top-dose-only effect, or another doubt; inactive means no such curve, though single readings can be large or run the other way.

SMILES	Pf growth 48h	Cycloheximide cs	Shiga toxin inh	Marburg entry inh	Pf growth 96h	Lassa entry inh
Cc1nc2ccn(Cc3cccs3)c(=O)c2cc1C(=O)Nc1ccccc1	x	x	x	x	x	3%[46.1 µM]
COc1cccc(N2CCN(C(=O)c3ccc(CSc4nc5ccncc5[nH]4)cc3)CC2)c1	u	-2	-8	-40%	53%	u
CCOc1ccc(NC(=O)N(CCN2CCOCC2)Cc2ccc3c(c2)CCCN3CC)cc1	u	-3	-7	-3%	73%	-22%
COc1ccc(NC(=O)N[C@@H](Cc2ccccc2)C(=O)NN)cc1	u	-2	-1	9%	u	-5%
O=C(O)CC(NC(=O)c1sc2ccccc2c1Cl)c1ccc(OC2CCCC2)cc1 (stereo not given)	10%	-2	-9	-13%[46.1 µM]	64%	1%
O=C(Nc1ccc(F)cc1F)Nc1sccc1-c1nc2ccccc2s1	u	3	17	x	u	x
CN(Cc1ccc(F)cc1)C(=O)CCc1nnc(-c2ccccc2)o1	13%	47*	108*	u	8.3µM*	2%[46.1 µM]
Cc1ccc(NC(=O)CSC2=C(C#N)C(c3ccco3)C3=C(CC(C)(C)CC3=O)N2)cc1 (stereo not given)	u	-3	-10	-17%	u	u
CCOC(=O)CC(NC(=O)c1cc2cccc(OC)c2oc1=O)c1ccc(OC)cc1 (stereo not given)	12%	44*	102*	x	15%	x
COc1ccc(CSc2nnc(N)s2)cc1F	38%	43*	86*	5%	u	23%
CCOc1cc(C)c(Cl)cc1S(=O)(=O)N(C)C	-8%	-3	-12	-19%[46.1 µM]	u	9%
Cc1ccc(NC(=O)c2nc(S(C)(=O)=O)ncc2N(Cc2ccco2)Cc2ccco2)cc1	x	x	x	u	x	-19%[46.1 µM]
O=C(NC(=S)Nc1ccccc1N1CCCC1)c1ccc(F)cc1	u	10	14	-27%	7%	-25%
O=C(CC1=NCCNC(c2ccccc2)C1)c1ccccc1O (stereo not given)	2%	32*	36*	u	u	3%
CC1CCCCN1C(=O)c1cc2c(=O)n3ccccc3nc2s1 (stereo not given)	112%	10	52*	u	u	8%[46.1 µM]
O=C(c1cccs1)N1CCc2c([nH]c3ccccc23)C1c1ccc(Cl)cc1 (stereo not given)	10µM*	-5	2	u	10µM*	u
CCN(CC)S(=O)(=O)c1cccc(-c2n[nH]c(=S)n2C(C)COC)c1 (stereo not given)	-5%	-7	-15	9%[46.1 µM]	-13%	-12%
Cc1nc(NC(=O)c2ccccc2)sc1-c1csc(Nc2ccc(C(=O)O)cc2)n1	57%	10*	2	u	2.9µM*	u
CC(C)NC1=C(Cl)C(=O)c2ccccc2C1=O	x	21*	43	-1%	0.93µM*	9%
CSc1ccccc1OCc1cc(C(=O)NC(C)c2cnn(C)c2)no1 (stereo not given)	17%	13	-8	17%	u	7%
CCN(CC)C(=O)c1ccc(-c2cccs2)s1	u	56*	93*	u	27%	u
Clc1ccc2nc(-c3ccccc3)cn2c1	209%	34*	44*	u	-22%	u
Cc1ccc(C)c(Cn2c3ccccc3c3cnn(CC(=O)NCCN4CCOCC4)c(=O)c32)c1	u	-5	3	u	9.3µM*	u
CSCCC(NS(=O)(=O)c1cccs1)C(=O)NCc1cccs1 (stereo not given)	7%	18	7	-10%	33%	-21%
N#Cc1cc(C(=O)c2cc(Br)ccc2O)cn(C2CCCCC2)c1=O	1.5µM*	0	-8	u	1µM*	u
SMILES	Pf growth 48h	Cycloheximide cs	Shiga toxin inh	Marburg entry inh	Pf growth 96h	Lassa entry inh
CC(C)(C)NS(=O)(=O)c1ccc(Oc2ncc(C(F)(F)F)cc2Cl)cc1	-15%	-3	1	u	27%	u
O=C(c1ccc(-c2ccc([N+](=O)[O-])cc2)o1)N1CCCC(C(F)(F)F)C1 (stereo not given)	9.3µM*	x	x	-17%	4%	-2%
CCc1ccc(N(C(=O)CCC(=O)Nc2cc(C)on2)C(C(=O)NC2CCCC2)c2ccco2)cc1 (stereo not given)	u	-2	2	u	u	-25%
C/C(=N\NC(N)=S)c1ccc(-n2ccnc2)cc1	u	-3	-6	x	u	x
Cc1cc(C)n(CCCN2CCC(C(=O)Nc3cccc(-c4cccc(F)c4)c3)CC2)n1	u	-4	-11	13µM*	0%	-8%
CCC(C)NC(=O)c1c(N)n(/N=C/c2ccccn2)c2nc3ccccc3nc12 (stereo not given)	-1%	8	10	u	7%	8%
CCc1cc(=O)oc2c(C)c(OC(C)C(=O)N3CCC[C@@H]3C(=O)O)ccc12 (stereo not given in full)	-9%	-1	1	x	0%	x
CN(C(=O)c1ccc(NC(=O)Cc2ccc(NC(=O)C3CCN(C(=O)C4CCC4)CC3)cc2)cc1)C1CC1	u	x	x	x	9.3µM*	x
O=C(c1ccccc1Oc1ccccc1)N1CCN(c2ccccc2)CC1	u	6	9	-14%	15µM*	u
COCCN1C(=O)/C(=C/c2ccc(N3CCCC3)cc2)SC1=S	7%	-2	32	14%[46.1 µM]	95%	17%
COc1cccc2cc(C(=O)NCCN3CCOCC3)oc12	-6%	-4	-18	x	-8%	x
CCC1(C)Cc2sc3c(=O)[nH]c(=S)[nH]c3c2CO1 (stereo not given)	-6%	23	25	u	66%	16%
CCOC(=O)c1[nH]c(C)c(C(=O)OCC(=O)N2CC(=O)Nc3ccccc32)c1C	u	-2	26	u	9.3µM*	9%
CC[C@H](C)[C@@H](CNC)NC[C@@H](Cc1ccc(O)cc1)NCC(C)(C)C	u	-1	-7	x	13µM*	x
Cc1nn2c3c(cnc2c1-c1ccccc1)C(=O)CC(c1ccco1)C3 (stereo not given)	1.5µM*	22	4	14%	x	15%
COC(=O)c1ccc(Nc2nc(N3CCOCC3)nc(N3CCOCC3)n2)cc1	u	-9	2	2µM*	u	u
Cc1ccnc2nc(C(=O)Nc3nnc(-c4ccc(Cl)cc4)o3)nn12	1%	-3	19	-3%	u	-13%
COc1ccc(CCNC(=O)CC2(CC3=NS(=O)(=O)c4ccccc4N3)CCCC2)cc1OC	u	6	9	x	10%	x
O=C(CCN1CCCCC1)NNC(=S)NC(=O)c1ccc(Br)cc1	-8%	-2	1	9%[46.1 µM]	17%	x
COc1ccccc1C(=O)N1c2ccccc2Sc2ccccc21	-40%	-7	9	u	-22%	u
Cc1cc2cc(CNC(=S)Nc3ccc(OC(F)F)cc3)ccc2n1C	u	-2	-11	-2%	-17%	13%
O=C(Cn1ncc2c3ccccc3n(Cc3ccc(Cl)cc3)c2c1=O)NCCCN1CCCC1=O	-21%	8	2	x	13µM*	x
CC1C(=O)Nc2ccc(S(=O)(=O)N3CCN(c4cccc(C(F)(F)F)c4)CC3)cc2NC1=O (stereo not given)	-14%	-5	13	x	u	x
Nc1ncnc2nc(SCc3ccccc3)[nH]c12	8%	2	-7	u	-2%[5.75 µM]	u
COc1ccc(/C(N)=N/OC(=O)c2cccc([N+](=O)[O-])c2)cc1OC	9%	1	-19	u	x	7%
CCC(C(=O)Nc1ccc(S(=O)(=O)N2CCN(C)CC2)cc1)c1ccccc1 (stereo not given)	x	x	x	16%	x	16%
Cc1ccc(OCCCSc2ncccn2)cc1C	189%	44*	74*	u	101%	22%
COc1ccc(CNc2ccc(Br)cc2)cc1	65%	36*	126*	x	-20%	x
O=C(O)C1Cc2c([nH]c3ccccc23)C(c2ccc3c(c2)OCO3)N1 (stereo not given)	3%	1	-3	12%	9.3µM*	12%

Assay outcomes: PubChem, National Center for Advancing Translational Sciences (NCATS)
